Experimental data taken from PubChem BioAssay (NCI).
This is part of a sample that, as a whole, favours compounds with a hit. Of some 83,000 tested, about 20% had one in any assay.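 Note: values are percent growth. 100 is the growth of untreated cells, values between 100 and 0 indicate rising inhibition; between -100 and 0 indicates cell death.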 A number with no mark means an inactive call. The source made the active and inactive calls. How the source made its calls: active means growth percent below 10; inactive means the rest.

What was measured:
Assay in all cases: NCI-60 one-dose screen, 48 h (100 = growth as untreated, 0 = no growth, -100 = all killed)
Conditions in all cases: 10 µM unless noted
[1] = system: DU-145 prostate
[2] = system: K-562 leukemia
[3] = system: MALME-3M melanoma
[4] = system: MDA-MB-231 breast
[5] = system: RXF 393 renal
[6] = system: SF-268 CNS
[7] = system: SF-295 CNS
[8] = system: SF-539 CNS
[9] = system: UACC-257 melanoma
[10] = system: M14 melanoma
[11] = system: HCT-15 colon
[12] = system: HT29 colon
[13] = system: SNB-75 CNS
[14] = system: U251 CNS
[15] = system: PC-3 prostate
[16] = system: SK-MEL-5 melanoma
[17] = system: UACC-62 melanoma
[18] = system: LOX IMVI melanoma
[19] = system: SK-MEL-28 melanoma
[20] = system: SNB-19 CNS

SMILES	growth [1]	growth [2]	growth [3]	growth [4]	growth [5]	growth [6]	growth [7]	growth [8]	growth [9]	growth [10]	growth [11]	growth [12]	growth [13]	growth [14]	growth [15]	growth [16]	growth [17]	growth [18]	growth [19]	growth [20] [%]
COc1ccc(-c2[nH]ncc2Nc2cc(OC)c(OC)c(OC)c2)cc1	46.5%	57.2%	44.1%	53.3%	20.5%	53.1%	13%	1.83% (active)	66.5%	31.1%	32.2%	26.2%	44.6%	31.1%	33.6%	-11.3% (active)	27.4%	46.1%	67.2%	–
COc1nc2c(cc1S(=O)(=O)c1ccccc1)CCc1c-2cnn1-c1ccccc1Cl	90.8%	54.3%	97.4%	70.2%	52.6%	74.1%	63%	60.5%	72.6%	68.9%	51.5%	36.9%	50.9%	–	35.9%	68%	60%	78%	85.2%	64.5
COc1ccc(C(=O)C2=CC(=O)C(=O)C2)cc1OC	111%	116%	114%	124%	106%	103%	100%	95.5%	115%	107%	96.2%	98.1%	90.8%	–	94.5%	103%	–	101%	112%	105
CCOC(=O)c1sc(NC(=O)CN2CCC(Cc3ccccc3)CC2)nc1C	102%	93.9%	82.4%	119%	111%	106%	42.3%	106%	127%	101%	92.9%	79.8%	109%	–	93.1%	–	114%	96.7%	110%	104
Cc1nc2nc(C(F)(F)F)[nH]c2nc1C	115%	92.9%	117%	114%	106%	102%	78.6%	120%	100%	105%	111%	107%	85.1%	102%	104%	–	102%	98.6%	102%	–
COC1(OC)C2(Cl)C=C(c3ccccc3)C1(Cl)C(Cl)=C2Cl (configuration not stated)	113%	88.8%	97.9%	110%	104%	101%	93.9%	91.5%	90.1%	97.2%	119%	83.5%	67%	–	86.2%	104%	96.6%	90%	102%	102
COC(=O)[C@H]1CCCN1C(=O)[C@H]1CCCN1C(=O)[C@@H](Cc1c[nH]c2ccccc12)NC(=S)Nc1cc(C(F)(F)F)cc(C(F)(F)F)c1	51.7%	34.2%	47.4%	44.5%	56.3%	36.1%	-50.5% (active)	74.4%	75.4%	44.4%	55.5%	39%	40.3%	–	–	–	58.7%	44.2%	53%	36.8
COc1ccc(OC)c2ncccc12	112%	96%	89.7%	109%	107%	102%	95%	102%	110%	93.5%	96.3%	97.4%	88.6%	–	92%	102%	114%	95.6%	117%	110
O=C(Nc1ccc(Cl)c(Cl)c1)NC(CO)(CO)CO	112%	92.8%	87.7%	109%	100%	97.8%	94.4%	103%	97.5%	97.4%	94.9%	100%	79.3%	–	86.3%	99.3%	113%	95.2%	107%	101
COc1cc(C2CC(=O)Nc3c2ccc2ccccc32)cc(Br)c1OC (configuration not stated)	-4.56% (active)	6.59% (active)	27.6%	28.5%	-1.55% (active)	42.5%	-33.7% (active)	0.195% (active)	59.7%	-15.3% (active)	27.9%	-6.29% (active)	-18.6% (active)	18.6%	15.2%	–	12.1%	25.1%	43.6%	–
COc1ccc(/C=C2\SC(=O)N(CN3CCN(c4cc5c(cc4F)c(=O)c(C(=O)O)cn5C4CC4)CC3)C2=O)cc1	109%	114%	97.6%	106%	108%	99%	99.6%	107%	96.7%	88.6%	106%	111%	85.1%	99.8%	97.6%	97.2%	98.1%	79.9%	112%	–
O/N=C/c1cccs1	116%	87.2%	105%	112%	107%	111%	95%	96.9%	98.5%	105%	98.4%	107%	94.3%	–	101%	103%	119%	107%	112%	107
COc1cc(/C=C/c2cc(/C=C/c3ccc(O)c(OC)c3)n(-c3ccccc3)n2)ccc1O	-45.7% (active)	-15.5% (active)	-39% (active)	5.23% (active)	-70% (active)	-12.5% (active)	-71.5% (active)	-39.8% (active)	16%	-56% (active)	-3.38% (active)	-52.4% (active)	-53.2% (active)	1.47% (active)	-33.1% (active)	-86.5% (active)	-84.4% (active)	-37.1% (active)	-6.73% (active)	–
COc1ccc(Sc2ccc3[nH]c(=O)nc(N)c3c2)cc1	108%	100%	102%	91.5%	101%	107%	106%	105%	92%	105%	103%	106%	91.3%	94.3%	96.9%	103%	105%	99.7%	104%	–
COc1nc2c(cc1S(=O)(=O)c1ccccc1)CCc1c-2cnn1-c1ccccc1	95.4%	54.1%	69.2%	89.2%	94.4%	86.8%	84.9%	79%	78.2%	80.7%	59.8%	54.7%	65.8%	–	50.3%	86.6%	69.4%	90%	82.9%	89.3
CCCCCCCCCCCCCCNc1nc(CO)ncc1-c1ccc(C(F)(F)F)cc1	103%	99.6%	91.8%	118%	99.8%	91.8%	97%	95.6%	94.7%	99.8%	103%	104%	74.2%	–	94.6%	98.5%	95.5%	91.6%	108%	118
Cc1c(C)n(CC(O)CNC2CCCCC2C)c2ccccc12 (configuration not stated)	-67.2% (active)	4.09% (active)	-64.1% (active)	-9.38% (active)	-90.2% (active)	-42.5% (active)	-45.7% (active)	-87.3% (active)	-75.8% (active)	-59.4% (active)	-16.2% (active)	-49.6% (active)	-38.7% (active)	-52.1% (active)	-24% (active)	-86.2% (active)	-84.7% (active)	-83.1% (active)	-85.2% (active)	–
